# Experimental data as given in the supplement of paper PMC9694430.
# Where “and” joins values, the source holds several entries; their conditions need not be identical. Equal entries are not always repeated.
# What was measured:
# Experiment in all cases: thermal shift delta Tm vs DMSO control; higher = stronger stabilization (binding)
# Conditions in all cases: 12.5 µM; protein concentration 2 µM
# LOC_OS01G01410-cb001 = system: LOC_OS01G01410-cb001
# Method in brief: (§1)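 Thermal shift values come from differential scanning fluorimetry on purified rice kinase domains made in E. coli, with melting temperatures obtained from Boltzmann fits. Samples of 19.5 μl held 2 μM kinase, 100 mM potassium phosphate pH 7.5, 150 mM NaCl, 10% glycerol, 5 × SYPRO Orange and compound in DMSO, and were heated from 25°C to 95°C at 0.05°C/s. Each shift is a triplicate mean relative to the DMSO-only protein sample.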
# LOC_OS01G02750-cb003 = system: LOC_OS01G02750-cb003
# Method in brief: as §1
# LOC_OS01G10900-cb004 = system: LOC_OS01G10900-cb004
# Method in brief: as §1
# LOC_OS01G13800-cb001 = system: LOC_OS01G13800-cb001
# Method in brief: as §1
# LOC_OS01G14860-cb001 = system: LOC_OS01G14860-cb001
# Method in brief: as §1
# LOC_OS01G21960-cb002 = system: LOC_OS01G21960-cb002
# Method in brief: as §1
# LOC_OS01G39600-cb002 = system: LOC_OS01G39600-cb002
# Method in brief: as §1
# LOC_OS01G48390-cb002 = system: LOC_OS01G48390-cb002
# Method in brief: as §1
# LOC_OS01G51400-cb002 = system: LOC_OS01G51400-cb002
# Method in brief: as §1
# LOC_OS01G52050-cb004 = system: T1, LOC_OS01G52050-cb004
# T1 sequence (whole entry): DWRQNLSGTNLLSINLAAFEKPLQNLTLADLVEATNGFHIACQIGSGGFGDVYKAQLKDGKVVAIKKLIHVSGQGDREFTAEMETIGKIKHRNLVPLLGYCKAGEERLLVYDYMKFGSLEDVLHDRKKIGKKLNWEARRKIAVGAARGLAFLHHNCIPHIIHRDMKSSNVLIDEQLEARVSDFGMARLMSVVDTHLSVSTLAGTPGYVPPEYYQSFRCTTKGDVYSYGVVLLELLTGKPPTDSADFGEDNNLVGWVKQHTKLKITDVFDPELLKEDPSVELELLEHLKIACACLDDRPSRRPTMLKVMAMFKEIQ
# Method in brief: as §1
# LOC_OS01G57100-cb003 = system: LOC_OS01G57100-cb003
# Method in brief: as §1
# LOC_OS01G60330-cb001 = system: LOC_OS01G60330-cb001
# Method in brief: as §1
# LOC_OS01G60700-cb002 = system: LOC_OS01G60700-cb002
# Method in brief: as §1
# LOC_OS01G63280-cb003 = system: LOC_OS01G63280-cb003
# Method in brief: as §1
# LOC_OS01G67340-cb003 = system: LOC_OS01G67340-cb003
# Method in brief: as §1
# LOC_OS01G70970-cb002 = system: LOC_OS01G70970-cb002
# Method in brief: as §1
# LOC_OS02G07810-cb001 = system: LOC_OS02G07810-cb001
# Method in brief: as §1
# LOC_OS02G08530-cb003 = system: LOC_OS02G08530-cb003
# Method in brief: as §1
# LOC_OS02G14120-cb001 = system: LOC_OS02G14120-cb001
# Method in brief: as §1
# LOC_OS02G17970-cb001 = system: LOC_OS02G17970-cb001
# Method in brief: as §1
# 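Further: purified Escherichia coli-expressed rice kinase domain construct.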
Structure (SMILES),thermal shift delta Tm (LOC_OS01G01410-cb001),thermal shift delta Tm (LOC_OS01G02750-cb003),thermal shift delta Tm (LOC_OS01G10900-cb004),thermal shift delta Tm (LOC_OS01G13800-cb001),thermal shift delta Tm (LOC_OS01G14860-cb001),thermal shift delta Tm (LOC_OS01G21960-cb002),thermal shift delta Tm (LOC_OS01G39600-cb002),thermal shift delta Tm (LOC_OS01G48390-cb002),thermal shift delta Tm (LOC_OS01G51400-cb002),thermal shift delta Tm (LOC_OS01G52050-cb004),thermal shift delta Tm (LOC_OS01G57100-cb003),thermal shift delta Tm (LOC_OS01G60330-cb001),thermal shift delta Tm (LOC_OS01G60700-cb002),thermal shift delta Tm (LOC_OS01G63280-cb003),thermal shift delta Tm (LOC_OS01G67340-cb003),thermal shift delta Tm (LOC_OS01G70970-cb002),thermal shift delta Tm (LOC_OS02G07810-cb001),thermal shift delta Tm (LOC_OS02G08530-cb003),thermal shift delta Tm (LOC_OS02G14120-cb001),thermal shift delta Tm (LOC_OS02G17970-cb001)
c1cncc(CN2CCC(n3ncc4c(N5CCOCC5)nc(-c5ccc6[nH]ccc6c5)nc43)CC2)c1,0.33 °C,-0.32 °C,0.65 °C,0.33 °C,0.21 °C,0.55 °C,0.03 °C,0.18 °C,0.45 °C,-0.01 °C,2.55 °C,0.61 °C,0.71 °C,0.09 °C,-0.04 °C,0.4 °C,0.62 °C,0.57 °C,0.15 °C,0.27 °C
Nc1cccc(-c2cc3c(Oc4cccc(O)c4)ncnc3[nH]2)c1,2.64 °C,1.81 °C,1.53 °C,0.59 °C,4.88 °C,1.92 °C,3.68 °C,2.32 °C,0.45 °C,2.13 °C,2.04 °C,0.91 °C,1.51 °C,2.09 °C,0.65 °C,0.81 °C,1.59 °C,1.94 °C,5.81 °C,0.97 °C
O=C(NC1CCNCC1)c1n[nH]cc1NC(=O)c1c(Cl)cccc1Cl,0.79 °C and -0.04 °C,0.32 °C and 1.46 °C,0.21 °C and 0.72 °C,-0.01 °C and 1.05 °C,4.91 °C and 5.53 °C,0.86 °C and 0.55 °C,-0.04 °C and 0.17 °C,0.25 °C and 0.54 °C,-0.23 °C and 0.38 °C,-0.1 °C and 0.56 °C,0.75 °C and 1.2 °C,0.78 °C and 1.25 °C,0.49 °C and 1.4 °C,0.02 °C and 0.4 °C,-0.21 °C and 0.3 °C,0.28 °C and 0.16 °C,0.48 °C and 1.2 °C,0.49 °C and 0.58 °C,-0.32 °C and 0.19 °C,0.23 °C and 1.28 °C
Nc1nc(Nc2ccc(S(N)(=O)=O)cc2)nn1C(=O)c1c(F)cccc1F,4.86 °C,1.06 °C,0.71 °C,0.59 °C,5.95 °C,1.73 °C,4.79 °C,5.9 °C,0.49 °C,5.43 °C,1.36 °C,7.23 °C,0.65 °C,3.58 °C,3.74 °C,3.11 °C,1.06 °C,1.98 °C,8.28 °C,0.44 °C
O=C(/C=C/c1ccc2ccccc2n1)c1ccncc1,0.4 °C,-1.2 °C,1.49 °C,0.45 °C,1.08 °C,2.15 °C,-0.61 °C,0.91 °C,0.46 °C,-0.48 °C,1.22 °C,1.35 °C,0.05 °C,1.12 °C,0.62 °C,0.59 °C,0.02 °C,2.02 °C,2.08 °C,1.05 °C
CC(C)c1c2cc(-c3ccnc(NC4CCC(NC5CCOCC5)CC4)n3)ccc2nn1C (stereo not given),1.15 °C,4.38 °C,1.83 °C,-0.3 °C,7.15 °C,2.64 °C,1.1 °C,2.74 °C,0.39 °C,2.13 °C,0.61 °C,0.07 °C,0.86 °C,0.36 °C,0.46 °C,0.29 °C,0.41 °C,1.38 °C,4.79 °C,0.57 °C
OC(c1cc(-c2ccc(Cl)cc2)nc2ccccc12)C1CCCCN1 (stereo not given) [Vacquinol-1],0.1 °C,1.71 °C,0.31 °C,1.34 °C,0.11 °C,1.18 °C,-0.2 °C,0.86 °C,0.34 °C,0.54 °C,2.48 °C,1.32 °C,1.39 °C,0.78 °C,1.06 °C,0.39 °C,0.67 °C,0.72 °C,0.39 °C,0.79 °C
CC(C)n1ncnc1-c1cn2c(n1)-c1ccc(O[C@@H](C)C(N)=O)cc1OCC2,0.47 °C,1.25 °C,0.08 °C,0.67 °C,0.28 °C,0.8 °C,0.74 °C,0.6 °C,0.1 °C,0.31 °C,0.54 °C,0.84 °C,1.39 °C,0.36 °C,0.34 °C,0.21 °C,1.33 °C,0.19 °C,0.43 °C,1.55 °C
C=CC(=O)N1CCC(Oc2cc3c(Nc4ccc(Cl)c(Cl)c4F)ncnc3cc2OC)CC1 [Poziotinib (HM781-36B)],0.75 °C,0.07 °C,0.6 °C,-0.34 °C,0.65 °C,0.36 °C,1.56 °C,0.49 °C,-0.16 °C,1.24 °C,0.31 °C,-0.17 °C,0.72 °C,0.26 °C,0.45 °C,0.11 °C,-0.05 °C,1.45 °C,1.12 °C,0.35 °C
COc1ccc(-c2cc3nccn3c(Nc3ncccc3C(N)=O)n2)cc1OC,1.05 °C,1.45 °C,1.83 °C,0.09 °C,6.47 °C,2.98 °C,0.18 °C,1.07 °C,0.17 °C,2.44 °C,0.13 °C,1.34 °C,1.05 °C,1.03 °C,0.74 °C,0.22 °C,0.81 °C,3.01 °C,3.03 °C,0.79 °C
O=C1NC(=O)[C@@H](c2cn3c4c(cccc24)CCC3)[C@@H]1c1c[nH]c2ccccc12 [Tivantinib (ARQ 197)],0.55 °C,0.06 °C,0.15 °C,0.17 °C,0.16 °C,0.75 °C,0.54 °C,0.43 °C,0.27 °C,0.75 °C,1.7 °C,0.74 °C,0.02 °C,0.24 °C,0.37 °C,0.39 °C,0.91 °C,0.76 °C,0.16 °C,0.24 °C
Nc1ncnc2n[nH]c(Nc3ccc(F)cc3)c12,1.74 °C,1.17 °C,1.94 °C,-0.28 °C,0.76 °C,1.31 °C,2.02 °C,1.2 °C,0.33 °C,1.46 °C,1 °C,1.15 °C,0.86 °C,3.22 °C,0.86 °C,0.93 °C,0.46 °C,1.06 °C,3.5 °C,0.76 °C
